PubChem BioAssay (NCI)
About 83,000 compounds went through this panel and 20% of them were active in at least one assay; those are over-represented in the sample as a whole.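 Activity criterion: percent growth below 10, measured after cells in 96-well plates were exposed to a single compound concentration for 48 hours.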 A number with no mark means an inactive call. Calls of active or inactive are those of the source.

Legend:
Assay in all cases: NCI-60 one-dose screen, 48 h (100 = growth as untreated, 0 = no growth, -100 = all killed)
Conditions in all cases: 10 µM
SK-MEL-2 melanoma = test system: SK-MEL-2 melanoma
EKVX NSCLC = test system: EKVX NSCLC
SN12C renal = test system: SN12C renal
TK-10 renal = test system: TK-10 renal
ACHN renal = test system: ACHN renal
CAKI-1 renal = test system: CAKI-1 renal
A498 renal = test system: A498 renal
CCRF-CEM leukemia = test system: CCRF-CEM leukemia
MOLT-4 leukemia = test system: MOLT-4 leukemia
UO-31 renal = test system: UO-31 renal

Row | Structure (SMILES) | growth (SK-MEL-2 melanoma) | growth (EKVX NSCLC) | growth (SN12C renal) | growth (TK-10 renal) | growth (ACHN renal) | growth (CAKI-1 renal) | growth (A498 renal) | growth (CCRF-CEM leukemia) | growth (MOLT-4 leukemia) | growth (UO-31 renal)
1 | Brc1ccc(/C=C/c2n(Cc3ccc4ccccc4c3)c3ccccc3[n+]2Cc2ccc3ccccc3c2)cc1 | -88.9% (active) | -81.6% (active) | -58.9% (active) | -63.2% (active) | -31.6% (active) | -29.9% (active) | 54.9% | -14.2% (active) | -7.46% (active) | 
2 | Clc1cccc(N/N=C/c2c[nH]c3ccccc23)n1 | 73.3% | 32.4% | 16.8% | 71.7% | 44.7% | 35.5% | 75.7% | 8.71% (active) | 23.8% | 
3 | Nc1nc(-c2ccccc2)cc(-c2cc3ccccc3nc2Cl)n1 | 97.1% | 80.1% | 83% | 111% | 89.1% | 80.1% | 108% | 1.2% (active) | 59.2% | 
4 | Cc1nn(-c2ccccc2)c2ncn(CC(=O)N/N=C/c3c[nH]c4ccccc34)c(=O)c12 | 86.3% | 61.2% | 89.7% | 107% | 85.2% | 71.9% | 79.5% | 85% | 55.8% | 
5 | C/C(=N\NC(N)=S)c1ccc(Nc2nc(SC(C)C)nc(-c3ccccc3)c2C#N)cc1 | 89.3% | 75.9% | 63.5% | 98.1% | 58.3% | 74.6% | 123% | 76.3% | 77.5% | 
6 | O=C1Nc2ccc(F)cc2/C1=C/c1cccc(OCc2ccccc2)c1 | -23.1% (active) | 18.4% | 20.2% | 70.9% | 22.4% | 25.9% | 80.2% | -4.49% (active) | 1.81% (active) | 
7 | COC1=C[C@@]23CCC(=O)N2CCc2cc4c(cc2[C@H]3[C@H]1OC(=O)C(C)(C)O)OCO4 | 104% | 97.2% | 96.5% | 97.7% | 103% | 95.6% | 108% | 99.3% | 86.7% | 
8 | N#Cc1c(-c2ccc(Cl)cc2)cc(-c2ccccc2)nc1OCc1ccccc1 | 76% | 52.6% | 87.8% | 97.8% | 75% | 73.8% | 118% | 79.9% | 47.8% | 
9 | COc1ccc2nc(Cl)c(-c3cc(-c4ccccc4)nc(N)n3)cc2c1 | 69.5% | 59.8% | 10% | 74.4% | 55.4% | 60.4% | 84.8% | -4.77% (active) | -18.1% (active) | 
10 | COc1ccc2nc(Cl)c(-c3cc(-c4ccccc4)nc(=S)[nH]3)cc2c1 | 9.29% (active) | 65.6% | 75.6% | 129% | 51.3% | 56.9% | 87.7% | 64.5% | 23.8% | 
11 | OCCNc1oc(-c2ccccc2)nc1[P+](c1ccccc1)(c1ccccc1)c1ccccc1 | -31.8% (active) | 23.8% | 2.4% (active) | 32.4% | 84.4% | 75.1% | 74.6% | 9.78% (active) | 10.2% | 
12 | O=C(CSc1nnc(-c2c[nH]c3ccccc23)n1-c1ccccc1)Nc1ccc(C(=O)/C=C/c2ccc(Br)cc2)cc1 | 101% | 67.4% | 89.5% | 97.7% | 78% | 76% | 106% | 90.9% | 57.1% | 
13 | Cc1ccc(/C=C(\C#N)n2nnc3c(F)cccc32)cc1 | 16.5% | 28.8% |  | 0.416% (active) | 19.7% | 21.8% | 71.8% | 10.1% |  | 
14 | CC(C)Sc1nc(NC2CC2)c(C#N)c(-c2ccccc2)n1 | 97.7% | 77.4% |  | 92.9% | 53.5% | 56.8% | 99.3% | 96.3% | 102% | 79.4%
